GPR151 activ: activates the human receptor GPR151 | PathHunter beta-arrestin GPR151 cells, luminescence | activation, % at 11.2 µM | Q8TDV0 | hit rate 1% among 650,000; in the data active = activation above about 4.9%
Target sequence (Q8TDV0 whole entry, looked up): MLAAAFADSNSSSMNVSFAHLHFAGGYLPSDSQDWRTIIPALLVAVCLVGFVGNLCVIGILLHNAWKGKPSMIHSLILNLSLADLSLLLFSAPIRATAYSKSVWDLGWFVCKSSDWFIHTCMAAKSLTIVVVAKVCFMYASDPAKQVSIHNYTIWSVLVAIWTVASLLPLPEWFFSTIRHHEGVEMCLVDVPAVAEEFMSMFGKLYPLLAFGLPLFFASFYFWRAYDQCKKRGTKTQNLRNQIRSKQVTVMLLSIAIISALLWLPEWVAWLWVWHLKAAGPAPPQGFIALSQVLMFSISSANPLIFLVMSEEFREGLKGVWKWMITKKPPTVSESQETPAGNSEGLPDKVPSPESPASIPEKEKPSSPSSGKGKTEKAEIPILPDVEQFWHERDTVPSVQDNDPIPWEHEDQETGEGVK
FBW7 act: human FBW7 E3 ligase activation, primary screen. Q969H0. AlphaScreen FBW7–phospho-cyclin E peptide binding, activator screen. normalized activity (activation), % at 26.1 µM. hit rate 0.13% among 650,000. AID 1259310; in the data active = normalized activity above about 1.9%;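 also: purified mutant Fbw7 with reduced substrate affinity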
TEAD-YAP inh: TEAD-YAP interaction inhibition | HEK-TIYL cells, TEAD-Gal4/YAP UAS-luciferase luminescence | inhibition, % at 9.12 µM | hit rate 1.4% among 640,000 | AID 1259422; in the data active = inhibition above about 32%
MITF primary: human MITF inhibition, primary screen. O75030. AlphaScreen MITF homodimerization, bead proximity signal. inhibition, % at 2.6 µM. hit rate 0.91% among 650,000; in the data active = inhibition above about 50%
A number is an active result; . = inactive. The list is not random: actives were taken first. Their share in the collection is about 3.4%.

SMILES	GPR151 activ	FBW7 act	TEAD-YAP inh	MITF primary
Cc1nc(C)n(-c2ccc(Nc3nccc(-c4cc(F)cc(-c5cnn(C)c5)c4)n3)cc2)n1	.	.	.	.
O=C(CCNC(=O)Oc1ccccc1)NC1CCCCC1	.	1.9	.	.
CC(=O)Oc1ccc(C2C(C(=O)OC3CCCCC3)=C(C)NC3=C2C(=O)CC(C)(C)C3)cc1 (configuration not stated)	.	.	.	.
CN(C)C(=O)n1nnc2ccccc21	.	.	59	.
CC(=O)N1CCc2cc(Br)cc(S(=O)(=O)Nc3cccc(Cl)c3)c21	.	.	.	.
CCOC(=O)C(=O)Nc1ccc(S(=O)(=O)N(C)C)cc1	.	.	.	.
CCN(CC)S(=O)(=O)c1ccc2[nH]c3nc(SCC(=O)NC4CCCC4)nnc3c2c1	.	.	.	.
CCn1nnc(NC(=O)COc2ccc(Cl)cc2)n1	.	.	.	.
CCOC(=O)C1(CC2CC2)CCN(S(=O)(=O)c2cc(Cl)ccc2OC)CC1	.	.	.	.
Fc1ccc(Nc2nc3nonc3nc2Nc2ccc(F)cc2)cc1	.	.	61	.
COc1ccc(-c2cnc(NCCCO)nc2)cc1	.	.	.	.
CC(NS(=O)(=O)c1ccc(OCC(=O)NCc2ccco2)c(Cl)c1)c1ccccc1 (configuration not stated)	.	.	.	.
COc1ccc(-c2c(C)sc3ncnc(N)c23)cc1OC	.	.	.	.
Nc1ccc(O)c2c1C(=O)c1c(cccc1[N+](=O)[O-])C2=O	.	.	.	88.2
COc1ccc(OC)c(C2CC(=O)c3c([nH]c(C(=O)OCC4CCCO4)c3C)C2)c1 (configuration not stated)	.	.	.	.
C/C(=N\Nc1nc2ccccc2s1)c1ccc(F)cc1	.	.	34	.
CN1C(=O)N(C)C(NNC(N)=S)C1NNC(N)=S (configuration not stated)	.	.	87.7	.
Cc1ccc2sc(-c3ccc(NC4=CC(=O)CC(C)(C)C4)cc3)nc2c1	.	.	53	.
N#Cc1ccc(-c2cnc3ccc(NCCc4cccnc4)nn23)cc1	.	.	34.1	.
O=C(N/N=C\c1ccc(Br)cc1)c1cnccn1	.	.	.	.
CCOc1ccc(CCNS(=O)(=O)c2ccc(OC)cc2)cc1OCC	.	.	.	.
CCOC(=O)c1ccc(N2C(=O)/C(=C\c3ccco3)C(C(=O)OC)=C2C)cc1	.	.	.	67
COc1ccc(CC2(C)OC(c3cccs3)=NN2C(C)=O)cc1 (configuration not stated)	.	.	36.3	.
O=C(c1ccccc1)N1CCN(CC(O)COc2ccc(OCC(O)CN3CCN(C(=O)c4ccccc4)CC3)cc2)CC1 (configuration not stated)	.	.	.	.
CCOc1ccc(N(CC(=O)Nc2ccccc2C)S(=O)(=O)c2c(C)noc2C)cc1	.	.	55.1	.
SMILES	GPR151 activ	FBW7 act	TEAD-YAP inh	MITF primary
COc1cccc(C(=O)Nc2nnc(SC)s2)c1	.	.	43	.
O=c1c2ccccc2n(Cc2cccc([N+](=O)[O-])c2)c(=O)n1Cc1ccc2c(c1)OCO2	.	.	.	.
COC(CNC(=O)c1ccc2c(c1)N=C(C)c1c(C)ccc(C)c1S2)OC	.	.	58	.
CC(=NCc1cccnc1)c1c(C)[nH]n(-c2nc3ccccc3s2)c1=O	.	.	42	.
CCOc1ccc2nc(SCC(=O)c3ccc(CC)cc3)sc2c1	.	.	.	.
COc1ccc(-c2cnc3c(Nc4cccc(C(F)(F)F)c4)nccn23)cc1	.	.	.	.
CC1=CC2=NC(=O)/C(=C\c3ccc(OCCCOc4cccc(C)c4)cc3)C(=N)N2O1	.	.	.	.
CN=c1scc(-c2ccccc2F)n1/N=C/c1ccccc1	.	.	99	.
O=C(O)c1c(F)c(F)c(F)c(F)c1Cc1ccccc1	.	.	.	.
O=C(CN1C(=O)C2(SCC(=O)N2c2ccc(Cl)cc2)c2ccccc21)NC1CCCC1 (configuration not stated)	.	.	.	.
O=C(NC1CC1)c1ccc(-c2nc(NCCO)c3ncn(-c4ccccc4)c3n2)cc1	.	.	67.8	.
CNC(=O)c1c(NC(=O)c2cccc(C)c2)sc2c1CCC2	.	.	.	.
CC(C)OC1(C(F)(F)F)NC(=O)N(c2cccc(C(F)(F)F)c2)C1=O (configuration not stated)	.	.	.	.
O=C(O)c1cc2c3c(c1)C1C=CCC1CN3CC1CC=CC21 (configuration not stated)	.	.	.	76
O=C(O)c1ccc2c(c1)[C@@H]1C=CC[C@@H]1[C@H](c1c(F)cccc1Cl)N2	.	.	39.9	.
Cc1cccc(C)c1NC(=O)C(=O)NCCO	.	.	.	.
CCCCn1c(SCC(=O)Nc2cc(F)ccc2F)nc2c(oc3ccccc32)c1=O	.	.	.	.
CN(C)c1ccc(/C=C(\NC(=O)c2ccccc2F)C(=O)Nc2ccc(F)c(Cl)c2)cc1	.	.	.	60.5

Screening data (PubChem)
